Experimental data: PubChem BioAssay
Activity calls are given as the source filed them.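 The calls were made as follows, unless noted: active = inhibition at or above 50% at 10 µM; inactive = inhibition below 50%.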

Target: Alpha-2C adrenergic receptor (Homo sapiens) (UniProt P18825)
Assay: modulators of alpha2C/GIRK thallium flux, primary screen, cell-based, HEK293 alpha2C/GIRK1/2 (AID 624;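 active = fluorescence slope after compound addition differing from the mean of all screened samples at 99.7% confidence, in either direction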;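 also: slope of fluorescence ratio to pre-addition baseline per second over 15 to 24 s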)
Details: thallium flux BTC fluorescence, at 10 µM, actives lie on both sides

Sequence of Alpha-2C adrenergic receptor (Homo sapiens) (P18825 whole entry, looked up): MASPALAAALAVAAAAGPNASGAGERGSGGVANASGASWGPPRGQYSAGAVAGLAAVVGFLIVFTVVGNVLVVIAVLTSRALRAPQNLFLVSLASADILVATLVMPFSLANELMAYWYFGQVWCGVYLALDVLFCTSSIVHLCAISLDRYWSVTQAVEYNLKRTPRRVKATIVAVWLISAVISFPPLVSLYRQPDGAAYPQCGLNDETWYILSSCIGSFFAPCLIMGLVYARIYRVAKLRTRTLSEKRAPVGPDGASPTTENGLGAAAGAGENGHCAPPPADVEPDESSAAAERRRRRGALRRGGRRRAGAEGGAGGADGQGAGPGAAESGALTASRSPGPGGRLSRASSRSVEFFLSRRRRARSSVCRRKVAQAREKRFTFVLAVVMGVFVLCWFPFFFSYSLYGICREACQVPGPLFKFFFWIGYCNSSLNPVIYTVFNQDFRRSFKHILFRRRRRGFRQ

slope, inactive:
Cn1cc(CN2CCc3ccccc3C2)c2ccccc21 0.00535
Cc1cc(C)n(-c2ccc(C(=O)Oc3ccc4c(c3)OCO4)cc2)n1 0.00555
O=C(O)c1cccc(NS(=O)(=O)c2ccc3nnn(O)c3c2)c1 0.00611
CN(Cc1ccccc1)C(=O)c1ccc2c(c1)OCO2 0.0038
COc1cccc(C(=O)Nc2ccc(C)cc2)c1 0.00626
Cc1cc(NC(=O)CCOc2ccccc2)no1 0.00305
CCCCOc1ccc(CSc2n[nH]c(C)n2)cc1 0.00825
COc1ccc(C)cc1NCc1cccc(OC)c1OC 0.00476
O=C(CSc1nc(-c2ccccc2)cs1)NC(=O)NCc1ccco1 0.00572
COC(=O)C1=C(C)C(c2cccs2)NC(=O)N1C (stereo not given) 0.0046
CCCn1c(N)c(C(=O)CSc2nnc(Cc3ccccc3)o2)c(=O)n(C)c1=O 0.00683
CC(C)NC(=O)CSc1nc2ccccc2n1-c1ccccc1 0.00781
CCCCNC(=O)Cn1c(=O)n(C)c2ccccc21 0.00707
Cc1csc(NC(=O)C2CCCO2)n1 (stereo not given) 0.00887
COc1ccccc1OCCCCNCCO 0.00597
C/C(=C\c1ccco1)C1C(C#N)=C(N)OC2=C1C(=O)CC(C)(C)C2 (stereo not given) 0.00426
O=C(c1ccc(Cl)c(F)c1F)N1CCCC1 0.00949
CCC(C)(C)n1nnnc1C(c1cc2cc(C)ccc2[nH]c1=O)N1CCCC1 (stereo not given) 0.00689
NC(=O)CCS(=O)(=O)CCN1CCCCC1 0.0056
Cc1ccc(Cn2nnc(C(=O)Nc3cccc(C)c3C)c2N)cc1 0.00621
CSc1oc(-c2ccccc2)nc1S(=O)(=O)c1ccc(F)cc1 0.00494
c1ccc(CN2CCN(CCCNc3ccc4nnc(-c5ccccc5)n4n3)CC2)cc1 0.00645
Cc1cc(NC(=O)c2ccccc2)ncc1NC(=O)c1ccco1 0.00711
COc1ccc(Br)cc1C1N2CC3(C)CN1CC(C)(C2)C3=O (stereo not given) 0.00688
Clc1cccc(Nc2c3c(nc4ncnn24)CCC3)c1 0.00604

System: not listed separately
Assay: inhibitors of Sendai virus-induced IRF3 signaling, primary screen, TLR/RLR signaling modifier project, cell-based, Sendai virus stimulus, luciferase, 10K MLSCN set (AID 602276);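 also: firefly luciferase from ISG56 promoter only with Renilla not read in this screen; 0% = Sendai virus plus DMSO and 100% = medium plus DMSO without virus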
Details: HEK293 RL24 IRF3 luciferase reporter, at 10 µM, active compounds read high

inhibition, inactive:
Cc1ccc2c(CC(=O)OCc3csc(C)n3)coc2c1 6.62%
O=C(Nc1ccccc1)c1cnc2n(c1=O)CCS2 -16.4%
Cc1cccc(C2c3c(n(C)c(=O)n(C)c3=O)N=C3c4ccccc4C(=O)C32)c1 (stereo not given) 16%
CC1CC(C)CN(CCCNC(=O)c2ccc3c(c2)NC(=O)C(N2CCCCC2)S3)C1 (stereo not given) -18.6%
O=C(Nc1cccnc1)c1noc2c1CCCCC2 33.4%
O=C(OCc1nnc(-c2ccc(Cl)cc2)o1)c1ccc(=O)n(Cc2ccccc2)n1 -5.01%
CC1CCN(C(=O)CSc2nc3ccccc3[nH]2)CC1 -38.7%
O=C(Nc1ccc2snnc2c1)N1CCSCC1 -5.1%
Cc1cccc(NS(=O)(=O)c2cc(C(=O)OCC(=O)Nc3cc(C)on3)ccc2C)c1 25.1%
COc1ccc(-c2nc3c(c(SCC(=O)N4CCOCC4)n2)COC(C)(C)C3)cc1 12.6%
CNS(=O)(=O)c1cccc(C(=O)OCC(=O)c2cc(C)n(-c3ccc4c(c3)OCO4)c2C)c1 -1.89%
Cc1nc(CCNS(=O)(=O)c2cccs2)cs1 -9.77%
O=C(O)CCc1ccc(-c2ccc(F)cc2)n1CC(=O)O 10.3%
CCOc1ccccc1N(CC(=O)N1CCOCC1)S(=O)(=O)c1ccccc1 -13.5%
Cc1onc(-c2ccccc2)c1C(=O)Nc1sc2c(c1C(N)=O)CCC2 8.08%
Cn1cc(CN2CCc3ccccc3C2)c2ccccc21 20.8%
Cc1cc(C)n(-c2ccc(C(=O)Oc3ccc4c(c3)OCO4)cc2)n1 7.51%
O=C(O)c1cccc(NS(=O)(=O)c2ccc3nnn(O)c3c2)c1 12.9%
CN(Cc1ccccc1)C(=O)c1ccc2c(c1)OCO2 2.22%
COc1cccc(C(=O)Nc2ccc(C)cc2)c1 -48.7%
Cc1cc(NC(=O)CCOc2ccccc2)no1 6.04%
CCCCOc1ccc(CSc2n[nH]c(C)n2)cc1 -55.7%
COc1ccc(C)cc1NCc1cccc(OC)c1OC -7.74%
O=C(CSc1nc(-c2ccccc2)cs1)NC(=O)NCc1ccco1 18.5%
COC(=O)C1=C(C)C(c2cccs2)NC(=O)N1C (stereo not given) 15.4%
CCCn1c(N)c(C(=O)CSc2nnc(Cc3ccccc3)o2)c(=O)n(C)c1=O 9.61%
CC(C)NC(=O)CSc1nc2ccccc2n1-c1ccccc1 -22.3%
CCCCNC(=O)Cn1c(=O)n(C)c2ccccc21 9.9%
Cc1csc(NC(=O)C2CCCO2)n1 (stereo not given) -2.56%
COc1ccccc1OCCCCNCCO 1.66%
C/C(=C\c1ccco1)C1C(C#N)=C(N)OC2=C1C(=O)CC(C)(C)C2 (stereo not given) 15.4%
O=C(c1ccc(Cl)c(F)c1F)N1CCCC1 -9.75%
CCC(C)(C)n1nnnc1C(c1cc2cc(C)ccc2[nH]c1=O)N1CCCC1 (stereo not given) 13.6%
NC(=O)CCS(=O)(=O)CCN1CCCCC1 19.5%
Cc1ccc(Cn2nnc(C(=O)Nc3cccc(C)c3C)c2N)cc1 6.59%
CSc1oc(-c2ccccc2)nc1S(=O)(=O)c1ccc(F)cc1 16.4%
c1ccc(CN2CCN(CCCNc3ccc4nnc(-c5ccccc5)n4n3)CC2)cc1 -3.46%
Cc1cc(NC(=O)c2ccccc2)ncc1NC(=O)c1ccco1 7.79%
COc1ccc(Br)cc1C1N2CC3(C)CN1CC(C)(C2)C3=O (stereo not given) -3.74%
Clc1cccc(Nc2c3c(nc4ncnn24)CCC3)c1 14.9%
